The list is not random: actives were taken first. Their share in the collection is about 0.47%.
AID inh = Primary qHTS assay for inhibitors of Activation Induced Cytidine Deaminase (AID): AID signal | Potency, µM (doses to about 115 µM), hits mostly inhibitors | actives 0.32% (n = 91,000) | Single-stranded DNA cytosine deaminase (Homo sapiens), Q9GZX7 | AID deamination FRET fluorescence, UDG-coupled, 4 h; note: nearly all actives have a fitted effect of over 25% in size
Target sequence (Q9GZX7 whole entry, looked up): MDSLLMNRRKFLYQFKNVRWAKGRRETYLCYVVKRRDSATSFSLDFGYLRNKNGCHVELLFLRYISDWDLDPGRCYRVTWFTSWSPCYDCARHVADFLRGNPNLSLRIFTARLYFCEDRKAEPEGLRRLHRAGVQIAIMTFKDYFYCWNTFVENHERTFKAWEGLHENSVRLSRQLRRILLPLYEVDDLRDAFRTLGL
UDG counter = Primary qHTS assay for inhibitors of Activation Induced Cytidine Deaminase (AID): UDG Counterscreen signal; AID 1347430, 2020; actives 0.14% (n = 91,000); Uracil-DNA glycosylase; FRET deamination/UDG coupled assay, UDG read, 4 h; Potency, µM (highest dose often 115 µM), actives largely listed as inhibitors; note: nearly all actives have a fitted effect of over 65% in size
Each line names hits and unclear results; the compound was inactive in the other large screens. Calls come from the whole dose curve; as a rule, active = well fitted curve in the direction sought with a large enough effect; inconclusive = small, poorly fitted or top-dose-only effect, or another doubt; inactive = no such curve, though single readings can be large; an effect the other way counts as inactive or inconclusive.

CCN(CC)S(=O)(=O)c1ccc(N(C)C)c(NS(=O)(=O)c2ccccc2C(F)(F)F)c1	none
COc1ccc(NC(=O)CSc2nc3ccccc3nc2N2CCOCC2)c(OC)c1	AID inh inconclusive
Cc1ccc(S(=O)(=O)c2cn(C)c3cc(N4CCCC4)c(F)cc3c2=O)c(C)c1	none
COC(=O)COc1ccc2c(c1)O/C(=C\C1=Cc3ccccc3OC1C)C2=O (stereo unspecified)	none
CC(C)CN(CC(C)C)CC(O)Cn1cc(/C=C/C(=O)c2ccccc2)c2ccccc21 (stereo unspecified)	AID inh inconclusive
Cc1ccc(C2CCN(C(=O)c3cnn(-c4ccc(C)cc4)c3C3CCN(C(=O)OC(C)(C)C)CC3)C2)cc1 (stereo unspecified)	none
Cc1ccc(Cl)cc1N1CCN(C(=O)Cn2cnc3nc4c(cc3c2=O)CCCC4)CC1	AID inh 40µM, UDG counter inconclusive
CC(C)(C)c1ccc(C2Sc3ccccc3NC3=C2C(=O)c2ccccc23)cc1 (stereo unspecified)	UDG counter 89µM
CCOc1ccccc1NC(=O)CSc1nc2ccccc2nc1N1CCOCC1	AID inh 22µM, UDG counter inconclusive
CS(=O)(=O)Cc1ccc(CNCc2ccccc2Cl)cc1	UDG counter 15.8µM
O=C(O)c1cccc(NC(=O)c2cccc(S(=O)(=O)Nc3cccc(C(=O)O)c3)c2)c1	none
Cc1nc(SCC(=O)Nc2cccc3ccccc23)oc1C	none
C=Cc1ccc(CSc2nc(-c3ccccc3C)nc3c2Cc2c(CO)cnc(C)c2O3)cc1	AID inh 45µM
CCOC(=O)N1CCc2c(sc3c2c(=O)n(-c2ccc(CC)cc2)c(=O)n3Cc2cccc(Cl)c2)C1	none
COc1cc(/C=C(/C#N)C(=O)Nc2ccccc2C(F)(F)F)ccc1OCc1ccc(F)cc1	none
OC(CC#CCN1CCN(CC#CCC(O)(c2ccccc2)c2ccccc2)CC1)(c1ccccc1)c1ccccc1	none
CCOc1ccc(NC(=O)CN(c2ccccc2OCC)S(=O)(=O)c2ccccc2)cc1	AID inh inconclusive
COc1cccc(C(=O)N(Cc2ccc(C)o2)C2CCS(=O)(=O)C2)c1 (stereo unspecified)	none
CCOc1ccc(NC(=O)CN(c2ccc(Cl)cc2C)S(=O)(=O)c2ccccc2)cc1	AID inh inconclusive, UDG counter 89µM
CCCCOc1ccc(CN2C(=O)C(=O)c3cc(C)ccc32)cc1OC	AID inh inconclusive
CCc1ccc2c(c1)NC(c1ccc(OC)cc1)=NC(c1ccncc1)=N2	AID inh inconclusive, UDG counter 89µM
CC(C)Oc1ccc(C(=O)NCCc2csc(-c3cccc(F)c3)n2)cc1	AID inh 45µM
CCc1ccc(-n2c(SCc3nc(-c4cc(OC)ccc4OC)no3)nnc2-c2ccccc2)cc1	AID inh inconclusive
CC(C)(C)OC(=O)N1CCC(c2c(C(=O)NCCc3ccccc3)cnn2-c2ccc(F)cc2F)CC1	AID inh inconclusive
CCOc1ccc(NC(=O)CC2Nc3cccc4cccc(c34)NC2=O)cc1 (stereo unspecified)	AID inh 50.1µM, UDG counter inconclusive
O=c1[nH]nc(-c2ccc(N3CCCCC3)c([N+](=O)[O-])c2)c2ccccc12	none
COc1ccc(CCNC(=O)Cn2c(=O)c3cccn3c3ccc(F)cc32)cc1OC	AID inh 79.4µM
CC(C)N(CCNC(=O)C(c1ccccc1)c1ccccc1)C(C)C	none
COc1cc(OC)cc(C(=O)Nc2ccc3nc(N4CCC(C)CC4)cc(C)c3c2)c1	AID inh 39.8µM, UDG counter inconclusive
Cc1ccc(C)c(N2CCN(CCCNC(=O)c3cnn(-c4ccccc4)c3C3CCN(C(=O)OC(C)(C)C)CC3)CC2)c1	none
CC(=O)N1CCc2c(sc3nc(SCC(C)C)n(-c4ccc(C)c(Cl)c4)c(=O)c23)C1	AID inh 25µM, UDG counter 79µM
O=C(Nc1cccc(C(=O)Nc2ccc(S(=O)(=O)O)c3cc(S(=O)(=O)O)cc(S(=O)(=O)O)c23)c1)Nc1cccc(C(=O)Nc2ccc(S(=O)(=O)O)c3cc(S(=O)(=O)O)cc(S(=O)(=O)O)c23)c1	AID inh 50µM
Cc1ccccc1Cc1c(C)nc2nc(SCC(=O)NCCc3ccc(Cl)cc3)nn2c1C	AID inh inconclusive
Cc1cccc(-c2nc(CN3CCCC(C(=O)N4CCN(c5cc(Cl)ccc5C)CC4)C3)c(C)o2)c1 (stereo unspecified)	AID inh inconclusive, UDG counter 89.1µM
O=C(CSc1nnc(-c2ccccc2Cl)o1)N1CCCc2ccccc21	AID inh 28µM
COc1cccc(CNC(=O)c2ccc3c(=O)n4nc(Nc5ccccc5)sc4nc3c2)c1	none
O=C(Cn1cnc2nc3c(cc2c1=O)CCCC3)N1CCN(c2cccc(C(F)(F)F)c2)CC1	none
COc1ccc(-n2c(Cc3ccccc3)nnc2SCc2nc(-c3ccccc3C)no2)cc1	AID inh 32µM
Cc1ccc(CSC2=Nc3ccccc3C3=NC(CC(=O)NC4CCCCC4)C(=O)N23)c(C)c1 (stereo unspecified)	none
O=C(/C=C/c1cccc(O)c1)c1cccc(Br)c1	none
Cc1cc(Sc2ccc(NC(=O)c3cccc(Cl)c3)cc2)c2ccccc2n1	none
COc1cccc(C2CC(=O)Nc3ccsc32)c1OC (stereo unspecified)	none
Cc1cccc(NC(=O)CSC2=C(C#N)C(c3ccccc3C)C3=C(CCCC3=O)N2)c1 (stereo unspecified)	none
CCn1cc(S(=O)(=O)c2ccc(OC)cc2)c(=O)c2cc(F)c(N3CCC(C)CC3)cc21	AID inh 18µM
